Shown are actives, neighbours in structure and some others; about 1.5% of the full set was active somewhere.
CCHFV vOTU inh – CCHFV vOTU protease inhibition. Pep-AMC fluorescence. inhibition, % at 11.5 µM. actives 0.55% (n = 370,000); in the data active = inhibition above about 30%
SSB-PriA inh – blocks PriA binding to SSB C-terminal tail. actives 0.6% (n = 430,000). AID 1272365. AlphaScreen SSBct-PriA binding, biotinylated peptide. inhibition, % at 33 µM; in the data active = inhibition mostly above about 37%, no sharp cut-off; inactive = mostly below about 20%
DUSP3 inh – inhibitors of human VHR1 phosphatase (DUSP3); P51452; recombinant VHR phosphatase, pNPP absorbance; inhibition, % at 13.3 µM; actives 0.52% (n = 290,000); AID 1654; in the data active = inhibition above about 50%
Target sequence (P51452 whole entry, looked up): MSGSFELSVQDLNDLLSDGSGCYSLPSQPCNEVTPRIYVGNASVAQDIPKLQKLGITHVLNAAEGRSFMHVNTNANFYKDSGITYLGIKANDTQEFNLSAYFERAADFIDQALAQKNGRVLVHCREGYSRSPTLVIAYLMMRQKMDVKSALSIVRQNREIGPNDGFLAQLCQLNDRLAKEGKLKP
RN4220 kill – kills Staphylococcus aureus RN4220; S. aureus RN4220 growth, OD600, 16 h; actives 0.33% (n = 330,000); AID 1259311; inhibition, % (no concentration beside the values); in the data active = inhibition above about 85%
Sa ugtP lethal – kills S. aureus RN4220 lacking UgtP; S. aureus RN4220 ugtP deletion, OD600 growth, 16 h; growth inhibition, % (test concentration not listed); actives 0.54% (n = 330,000); AID 1259309; in the data active = growth inhibition above about 68%
Numbers stand for hits.

What do the screens show for `CCc1ccc(S(=O)(=O)/N=C2/C=C(Sc3ncn[nH]3)C(=O)c3ccccc32)cc1`?
DUSP3 inh: 55

Results for CCN(CC)C(=O)c1ccc(/C=C/c2c[nH]c3ccccc23)[n+](C)c1 ?
CCHFV vOTU inh: inactive; SSB-PriA inh: inactive; DUSP3 inh: inactive; RN4220 kill: inactive; Sa ugtP lethal: inactive

What do the screens show for `CC(=O)Nc1cc(C(=O)NCCC2=CCCCC2)ccc1Nc1ccc(OCc2ccccc2)cc1`?
SSB-PriA inh: inactive

What do the screens show for `c1ccc(-c2cnc(-c3ccccn3)nn2)cc1`?
CCHFV vOTU inh: inactive; SSB-PriA inh: 69.3; RN4220 kill: inactive; Sa ugtP lethal: inactive

Results for COC(=O)c1ccc(CN2CCCC(C(=O)Nc3cccc(-n4cccn4)c3)C2)cc1 (centres undefined) ?
CCHFV vOTU inh: inactive; SSB-PriA inh: inactive; DUSP3 inh: 52; RN4220 kill: inactive; Sa ugtP lethal: inactive

What do the screens show for `CCCC=NNc1nnc(Cc2ccccc2)c(=O)[nH]1`?
SSB-PriA inh: inactive; RN4220 kill: inactive; Sa ugtP lethal: inactive

What do the screens show for `O=C(CN1CCN(C(=O)CNC(=O)c2ccc3c(c2)OCO3)CC1)Nc1ccc(F)cc1`?
CCHFV vOTU inh: inactive; SSB-PriA inh: 53.1; RN4220 kill: inactive; Sa ugtP lethal: inactive

What do the screens show for `CCOC(=O)c1c(NC(=O)c2ccc([N+](=O)[O-])o2)sc2c1CCN(C(C)=O)C2`?
SSB-PriA inh: inactive

Results for CCCCn1c(N)c(Sc2ccccc2[N+](=O)[O-])c(=O)[nH]c1=O ?
CCHFV vOTU inh: inactive; SSB-PriA inh: inactive; DUSP3 inh: 51; RN4220 kill: inactive; Sa ugtP lethal: inactive

How did COC(=O)C1=C(C)N(Cc2ccccc2)C(=NCCc2c[nH]c3ccccc23)N[C@H]1c1ccccc1 do in these assays?
SSB-PriA inh: 47

What do the screens show for `COc1cccc(CCNC(=O)c2cc3cccnc3n(C)c2=O)c1`?
SSB-PriA inh: inactive

Results for Cn1c(SCC(=O)Nc2ccccc2F)nnc1-c1cccs1 ?
CCHFV vOTU inh: inactive; SSB-PriA inh: inactive; DUSP3 inh: 54; RN4220 kill: inactive; Sa ugtP lethal: inactive

Results for CC(=O)N[C@@H](CCS(C)(=O)=O)C(=O)Nc1cccc(C)c1 ?
SSB-PriA inh: inactive

How did O=S(=O)(NCCOc1ccc(F)cc1)c1ccc(Cl)cc1 do in these assays?
SSB-PriA inh: inactive

What do the screens show for `O=C(Nc1onc2c1CCC2)C1COc2ccccc2O1` (centres undefined)?
SSB-PriA inh: inactive

Results for NS(=O)(=O)c1ccc(NN=C/C=C/c2ccccc2[N+](=O)[O-])cc1 ?
SSB-PriA inh: 48; RN4220 kill: inactive; Sa ugtP lethal: inactive

What do the screens show for `Nc1ccc2oc(-c3ccccc3Cl)cc(=O)c2c1O`?
CCHFV vOTU inh: inactive; SSB-PriA inh: inactive; DUSP3 inh: inactive; RN4220 kill: inactive; Sa ugtP lethal: 94

How did Cc1noc(C)c1S(=O)(=O)Nc1ccccc1Cc1nc(-c2cccnc2)no1 do in these assays?
SSB-PriA inh: inactive

Results for COc1cc(C=NNC(=O)c2cc(-c3c(C)nn(-c4ccccc4)c3C)n[nH]2)ccc1O ?
SSB-PriA inh: inactive; RN4220 kill: inactive; Sa ugtP lethal: 95

How did C#CCSc1cccc2cccnc12 do in these assays?
SSB-PriA inh: inactive

What do the screens show for `COc1ccc(OC)c(S(=O)(=O)N(C)CC(=O)N2CCc3ccccc3C2)c1`?
CCHFV vOTU inh: inactive; SSB-PriA inh: inactive; DUSP3 inh: inactive; RN4220 kill: inactive; Sa ugtP lethal: inactive

What do the screens show for `COc1ccc(C(=O)/C(C#N)=N/Nc2ccc([N+](=O)[O-])cc2)cc1`?
CCHFV vOTU inh: inactive; DUSP3 inh: 71.0

What do the screens show for `CCOC(=O)c1c(N=Cc2cc([N+](=O)[O-])ccc2O)sc(C)c1C`?
SSB-PriA inh: inactive; RN4220 kill: inactive; Sa ugtP lethal: inactive

What do the screens show for `COc1ccc(C(=O)N/C(=C\c2ccco2)C(=O)NCCCn2ccnc2)cc1`?
CCHFV vOTU inh: inactive; SSB-PriA inh: inactive; DUSP3 inh: inactive; RN4220 kill: inactive; Sa ugtP lethal: inactive

Results for O=C1N=C2SCCN2/C1=C\c1ccc(Cl)cc1 ?
CCHFV vOTU inh: inactive; SSB-PriA inh: inactive; DUSP3 inh: 55.7; RN4220 kill: inactive; Sa ugtP lethal: inactive

What do the screens show for `Cn1nnnc1SCC1=C(C(=O)O)N2C(=O)[C@@H](NC(=O)[C@H](O)c3ccccc3)[C@H]2SC1`?
SSB-PriA inh: inactive; DUSP3 inh: inactive

What do the screens show for `O=C(Nc1ccc2c(c1)OCO2)N1CCN(c2ccc(F)cc2)CC1`?
CCHFV vOTU inh: inactive; SSB-PriA inh: inactive; DUSP3 inh: 57.4; RN4220 kill: inactive; Sa ugtP lethal: inactive

What do the screens show for `Cc1nc(SCc2ccc(Cl)cc2Cl)[nH]c(=O)c1C`?
SSB-PriA inh: inactive

How did CCC(C)Nc1nc2c(c(=O)n(C)c(=O)n2C)n1Cc1ccc(Cl)cc1 (centres undefined) do in these assays?
CCHFV vOTU inh: inactive; SSB-PriA inh: 104; DUSP3 inh: inactive; RN4220 kill: inactive; Sa ugtP lethal: inactive

Results for c1ccc2oc(-c3ccc(-c4nc5ccccc5o4)c4ccccc34)nc2c1 ?
SSB-PriA inh: inactive

How did COc1ccc(-c2nnc(NC(=O)c3ccc(S(=O)(=O)N(C)CC4CCCO4)cc3)o2)c(OC)c1 (centres undefined) do in these assays?
CCHFV vOTU inh: inactive; SSB-PriA inh: inactive; DUSP3 inh: inactive; RN4220 kill: inactive; Sa ugtP lethal: 100

How did CCn1c(CNC(=O)c2cccc(C)c2)nnc1SCC(=O)NC1=NCCS1 do in these assays?
CCHFV vOTU inh: inactive; SSB-PriA inh: inactive; DUSP3 inh: 52; RN4220 kill: inactive; Sa ugtP lethal: inactive

Results for Cc1ccc(/C=N/NC(=O)Cc2c(F)cccc2Cl)s1 ?
CCHFV vOTU inh: inactive; DUSP3 inh: 53

How did CC(O)(CNC(=O)CCc1cccc(Cl)c1)C1CC1 (centres undefined) do in these assays?
SSB-PriA inh: inactive

Results for Cn1nnn(-c2ccc(NC(=O)[C@@H]3CC=CCC3)cc2)c1=O ?
SSB-PriA inh: inactive

Results for S=C(NCc1ccccn1)NN=Cc1ccccn1 ?
CCHFV vOTU inh: inactive; SSB-PriA inh: 61

Results for Cc1nn(-c2ccccc2)c2sc(C(=O)NC(=S)NCc3ccco3)cc12 ?
SSB-PriA inh: inactive

How did CC(=O)c1ccc2c(c1)C1C(Cl)C(Sc3ccccc3[N+](=O)[O-])CC1C(C(=O)O)N2 (centres undefined) do in these assays?
CCHFV vOTU inh: inactive; SSB-PriA inh: 46; DUSP3 inh: inactive; RN4220 kill: inactive; Sa ugtP lethal: inactive

Results for O=C(NCCN1CCn2cc(OCc3ccccc3)c(=O)cc2C1=O)c1cccc(F)c1 ?
SSB-PriA inh: inactive

How did CC(C)c1cccc2sc(NCc3ccccn3)nc12 do in these assays?
SSB-PriA inh: inactive

Results for CCOC(=O)c1ccc(-c2c(-c3ccc4c(c3)OCO4)noc2-c2ccsc2)cc1F ?
CCHFV vOTU inh: inactive; SSB-PriA inh: inactive; DUSP3 inh: inactive; RN4220 kill: inactive; Sa ugtP lethal: 95.8

How did Cc1cccc(NC(=O)CCC(=O)NN=Cc2cc([N+](=O)[O-])ccc2O)c1 do in these assays?
SSB-PriA inh: inactive; RN4220 kill: 94; Sa ugtP lethal: 84

Compound activity as filed in PubChem.
